Test results from PubChem BioAssay (NCI).
This is part of a sample that, as a whole, favours compounds with a hit. Of some 83,000 tested, about 20% had one in any assay.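 Step 1: grow cells in 96-well plates. Step 2: add test compound at a single concentration. Step 3: incubate 48 h. Step 4: record percent growth.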 Values without a mark were called inactive. Active and inactive are the calls of the source. The calls were made as follows: active = growth percent below 10; inactive = the rest.

How the values were obtained:
Assay in all cases: NCI-60 one-dose screen, 48 h (100 = growth as untreated, 0 = no growth, -100 = all killed)
Settings in all cases: 10 µM unless noted
NCI-H23 lung = system: NCI-H23 lung
NCI-H226 lung = system: NCI-H226 lung
NCI-H322M lung = system: NCI-H322M lung
HOP-62 NSCLC = system: HOP-62 NSCLC
NCI-H460 lung = system: NCI-H460 lung
HOP-92 NSCLC = system: HOP-92 NSCLC
NCI-H522 lung = system: NCI-H522 lung
A549/ATCC NSCLC = system: A549/ATCC NSCLC
786-0 renal = system: 786-0 renal
COLO 205 colon = system: COLO 205 colon
DU-145 prostate = system: DU-145 prostate
K-562 leukemia = system: K-562 leukemia
MALME-3M melanoma = system: MALME-3M melanoma
MDA-MB-231 breast = system: MDA-MB-231 breast
RXF 393 renal = system: RXF 393 renal
SF-268 CNS = system: SF-268 CNS
SF-295 CNS = system: SF-295 CNS
SF-539 CNS = system: SF-539 CNS
UACC-257 melanoma = system: UACC-257 melanoma
M14 melanoma = system: M14 melanoma

Q: With C=C(C)[C@@H]1CC[C@]2(C)[C@H](CC(=O)N[C@H]3[C@@H]4C[C@](C)(C(=O)OC)CC[C@]4(C)CC[C@]32C)[C@@]1(C)CCC#N as the molecule, how does the growth (NCI-H23 lung) read?
A: 92.7%

Q: What about the growth (NCI-H226 lung) of the same molecule?
A: 78.1%

Q: And the growth (NCI-H322M lung)?
A: 103%

Q: What about the growth (HOP-62 NSCLC) of the same molecule?
A: 110%

Q: What about the growth (NCI-H460 lung) of the same molecule?
A: 96.8%

Q: And the growth (HOP-92 NSCLC)?
A: 69.3%

Q: And the growth (NCI-H522 lung)?
A: 71.3%

Q: And the growth (A549/ATCC NSCLC)?
A: 94.2%

Q: And the growth (786-0 renal)?
A: 107%

Q: And the growth (COLO 205 colon)?
A: 86.9%

Q: And the growth (DU-145 prostate)?
A: 94.4%

Q: What about the growth (K-562 leukemia) of the same molecule?
A: 50.3%

Q: And the growth (MALME-3M melanoma)?
A: 86.7%

Q: And the growth (MDA-MB-231 breast)?
A: 79.7%

Q: What about the growth (RXF 393 renal) of the same molecule?
A: 83%

Q: And the growth (SF-268 CNS)?
A: 81.2%

Q: What about the growth (SF-295 CNS) of the same molecule?
A: 81.2%

Q: What about the growth (SF-539 CNS) of the same molecule?
A: 95.9%

Q: What about the growth (UACC-257 melanoma) of the same molecule?
A: 83.7%

Q: What about the growth (M14 melanoma) of the same molecule?
A: 86.8%

Q: With CCOC(=O)c1cnn(-c2ccc(S(N)(=O)=O)cc2)c1N as the molecule, how does the growth (NCI-H23 lung) read?
A: 95.5%

Q: And the growth (NCI-H226 lung)?
A: 92%

Q: What about the growth (NCI-H322M lung) of the same molecule?
A: 99.8%

Q: What about the growth (HOP-62 NSCLC) of the same molecule?
A: 95.9%

Q: What about the growth (NCI-H460 lung) of the same molecule?
A: 104%

Q: And the growth (HOP-92 NSCLC)?
A: 105%

Q: What about the growth (NCI-H522 lung) of the same molecule?
A: 96.2%

Q: What about the growth (A549/ATCC NSCLC) of the same molecule?
A: 103%

Q: And the growth (786-0 renal)?
A: 95.6%

Q: And the growth (COLO 205 colon)?
A: 140%

Q: What about the growth (DU-145 prostate) of the same molecule?
A: 132%

Q: And the growth (K-562 leukemia)?
A: 87.7%

Q: What about the growth (MALME-3M melanoma) of the same molecule?
A: 104%

Q: What about the growth (MDA-MB-231 breast) of the same molecule?
A: 111%

Q: What about the growth (RXF 393 renal) of the same molecule?
A: 95.9%

Q: And the growth (SF-268 CNS)?
A: 161%

Q: What about the growth (SF-295 CNS) of the same molecule?
A: 110%

Q: What about the growth (SF-539 CNS) of the same molecule?
A: 101%

Q: What about the growth (UACC-257 melanoma) of the same molecule?
A: 96.1%

Q: What about the growth (M14 melanoma) of the same molecule?
A: 98.9%

Q: For CCCN1C(=O)/C(=c2\sc3n(c2=O)C2C(NN=3)N(CC)C(=O)N2CC)c2ccccc21 (stereo not given), which growth (NCI-H23 lung) is on record?
A: 37.8%

Q: What about the growth (NCI-H226 lung) of the same molecule?
A: 57.1%

Q: What about the growth (NCI-H322M lung) of the same molecule?
A: 53.1%

Q: What about the growth (HOP-62 NSCLC) of the same molecule?
A: 45.8%

Q: What about the growth (NCI-H460 lung) of the same molecule?
A: 5.57% (active)

Q: And the growth (HOP-92 NSCLC)?
A: 67.7%

Q: What about the growth (NCI-H522 lung) of the same molecule?
A: 1.15% (active)

Q: What about the growth (A549/ATCC NSCLC) of the same molecule?
A: 26.2%

Q: What about the growth (786-0 renal) of the same molecule?
A: 36.5%

Q: And the growth (COLO 205 colon)?
A: 17.5%

Q: And the growth (DU-145 prostate)?
A: 13.6%

Q: And the growth (K-562 leukemia)?
A: 9.52% (active)

Q: And the growth (MALME-3M melanoma)?
A: 45.4%

Q: What about the growth (MDA-MB-231 breast) of the same molecule?
A: 13.9%

Q: What about the growth (RXF 393 renal) of the same molecule?
A: 17.3%

Q: And the growth (SF-268 CNS)?
A: 58.7%

Q: And the growth (SF-295 CNS)?
A: 7.46% (active)

Q: What about the growth (SF-539 CNS) of the same molecule?
A: -17% (active)

Q: What about the growth (UACC-257 melanoma) of the same molecule?
A: 24.5%

Q: And the growth (M14 melanoma)?
A: 17.5%

Q: With O=C(/C=C/c1ccc(F)cc1)Nc1ncc(Cc2ccc(F)cc2)s1 as the molecule, how does the growth (NCI-H23 lung) read?
A: 61.5%

Q: And the growth (NCI-H226 lung)?
A: 70%

Q: And the growth (NCI-H322M lung)?
A: 41.4%

Q: And the growth (HOP-62 NSCLC)?
A: 39%

Q: And the growth (NCI-H460 lung)?
A: 17%

Q: And the growth (HOP-92 NSCLC)?
A: 71.5%

Q: What about the growth (NCI-H522 lung) of the same molecule?
A: 19.1%

Q: And the growth (A549/ATCC NSCLC)?
A: 38.1%

Q: And the growth (786-0 renal)?
A: 46.7%

Q: And the growth (COLO 205 colon)?
A: 23.8%

Q: What about the growth (DU-145 prostate) of the same molecule?
A: 33%

Q: What about the growth (K-562 leukemia) of the same molecule?
A: 14%

Q: What about the growth (MALME-3M melanoma) of the same molecule?
A: 41.5%

Q: What about the growth (MDA-MB-231 breast) of the same molecule?
A: 75.7%

Q: What about the growth (RXF 393 renal) of the same molecule?
A: 32.1%

Q: What about the growth (SF-268 CNS) of the same molecule?
A: 52.3%

Q: And the growth (SF-295 CNS)?
A: 20.2%

Q: What about the growth (SF-539 CNS) of the same molecule?
A: 22%

Q: What about the growth (UACC-257 melanoma) of the same molecule?
A: 60.3%

Q: What about the growth (M14 melanoma) of the same molecule?
A: 19.9%

Q: Which results are given for CC(=O)c1c(C)nc(SCC(=O)Nc2ccc(Cl)cc2)n1-c1ccc(Cl)cc1?
A: growth (NCI-H23 lung): 96.5%; growth (NCI-H226 lung): 96%; growth (NCI-H322M lung): 94.9%; growth (HOP-62 NSCLC): 99%; growth (NCI-H460 lung): 86.7%; growth (HOP-92 NSCLC): 110%; growth (NCI-H522 lung): 72.3%; growth (A549/ATCC NSCLC): 86.7%; growth (786-0 renal): 102%; growth (COLO 205 colon): 109%; growth (DU-145 prostate): 106%; growth (K-562 leukemia): 83%; growth (MALME-3M melanoma): 90.8%; growth (MDA-MB-231 breast): 82%; growth (RXF 393 renal): 67.3%; growth (SF-268 CNS): 92.5%; growth (SF-295 CNS): 91.3%; growth (SF-539 CNS): 95.8%; growth (UACC-257 melanoma): 94.5%; growth (M14 melanoma): 98.4%

Q: For O=[N+]([O-])c1cc(C(F)(F)F)ccc1Sc1ccc(C(F)(F)F)cc1[N+](=O)[O-], which growth (NCI-H23 lung) is on record?
A: 63.1%

Q: What about the growth (NCI-H226 lung) of the same molecule?
A: 90.9%

Q: And the growth (NCI-H322M lung)?
A: 112%

Q: What about the growth (HOP-62 NSCLC) of the same molecule?
A: 94.6%

Q: And the growth (NCI-H460 lung)?
A: 74.4%

Q: What about the growth (HOP-92 NSCLC) of the same molecule?
A: 120%

Q: What about the growth (NCI-H522 lung) of the same molecule?
A: 77.9%

Q: What about the growth (A549/ATCC NSCLC) of the same molecule?
A: 93.4%

Q: And the growth (786-0 renal)?
A: 103%

Q: And the growth (COLO 205 colon)?
A: 123%

Q: What about the growth (DU-145 prostate) of the same molecule?
A: 64.4%

Q: What about the growth (K-562 leukemia) of the same molecule?
A: 8.04% (active)

Q: What about the growth (MALME-3M melanoma) of the same molecule?
A: 61.9%

Q: What about the growth (MDA-MB-231 breast) of the same molecule?
A: 72.4%

Q: And the growth (RXF 393 renal)?
A: 93.1%

Q: What about the growth (SF-268 CNS) of the same molecule?
A: 63%

Q: And the growth (SF-295 CNS)?
A: 106%

Q: What about the growth (SF-539 CNS) of the same molecule?
A: 61.1%

Q: And the growth (UACC-257 melanoma)?
A: 76.3%

Q: And the growth (M14 melanoma)?
A: 49%

Q: Which growth (NCI-H23 lung) does the source give for N#C/C(=N\Nc1ccc(Cl)cc1)C(=O)Nc1cc(-c2ccccc2)nn1-c1ccccc1 here?
A: 1.09% (active)

Q: And the growth (NCI-H226 lung)?
A: 51.5%

Q: What about the growth (NCI-H322M lung) of the same molecule?
A: 11.9%

Q: What about the growth (HOP-62 NSCLC) of the same molecule?
A: 61.4%

Q: What about the growth (NCI-H460 lung) of the same molecule?
A: 8.34% (active)

Q: And the growth (HOP-92 NSCLC)?
A: -23.4% (active)

Q: What about the growth (NCI-H522 lung) of the same molecule?
A: 7.38% (active)

Q: And the growth (A549/ATCC NSCLC)?
A: 33.8%

Q: What about the growth (786-0 renal) of the same molecule?
A: 45.2%

Q: And the growth (COLO 205 colon)?
A: 65.4%

Q: What about the growth (DU-145 prostate) of the same molecule?
A: 35%

Q: What about the growth (K-562 leukemia) of the same molecule?
A: 12.2%

Q: And the growth (MALME-3M melanoma)?
A: 2.07% (active)

Q: And the growth (MDA-MB-231 breast)?
A: 24.3%

Q: What about the growth (RXF 393 renal) of the same molecule?
A: 47.1%

Q: And the growth (SF-268 CNS)?
A: 19.9%

Q: What about the growth (SF-295 CNS) of the same molecule?
A: 1.62% (active)

Q: And the growth (SF-539 CNS)?
A: 52.3%

Q: What about the growth (UACC-257 melanoma) of the same molecule?
A: 13.2%

Q: And the growth (M14 melanoma)?
A: 35.6%

Q: CN1CCN(Cc2ccc(NC(=O)c3nc4ccc5[nH]ncc5c4c4c3CCCC4)cc2C(F)(F)F)CC1 was tested. Which growth (NCI-H23 lung) did it give?
A: -21.9% (active)

Q: What about the growth (NCI-H226 lung) of the same molecule?
A: 73.4%

Q: And the growth (NCI-H322M lung)?
A: 19%

Q: What about the growth (HOP-62 NSCLC) of the same molecule?
A: -75.9% (active)

Q: What about the growth (NCI-H460 lung) of the same molecule?
A: -58.6% (active)

Q: And the growth (HOP-92 NSCLC)?
A: -79.9% (active)

Q: What about the growth (NCI-H522 lung) of the same molecule?
A: -70.7% (active)

Q: And the growth (A549/ATCC NSCLC)?
A: -83.1% (active)

Q: What about the growth (786-0 renal) of the same molecule?
A: -85.4% (active)

Q: And the growth (COLO 205 colon)?
A: -86.8% (active)

Q: What about the growth (DU-145 prostate) of the same molecule?
A: -73.1% (active)

Q: What about the growth (K-562 leukemia) of the same molecule?
A: -48.4% (active)

Q: And the growth (MALME-3M melanoma)?
A: -75.7% (active)

Q: And the growth (MDA-MB-231 breast)?
A: -81.2% (active)

Q: And the growth (RXF 393 renal)?
A: -97.1% (active)

Q: What about the growth (SF-268 CNS) of the same molecule?
A: -75.7% (active)

Q: And the growth (SF-295 CNS)?
A: -67.7% (active)

Q: And the growth (SF-539 CNS)?
A: -89.3% (active)

Q: And the growth (UACC-257 melanoma)?
A: -80.3% (active)

Q: And the growth (M14 melanoma)?
A: -64.1% (active)
